# Columns and labels:
# [1] = target: T1, Tyrosine-protein kinase Tec (Homo sapiens) (UniProt P42680); conditions: at 1 µM
# T1 sequence (whole entry): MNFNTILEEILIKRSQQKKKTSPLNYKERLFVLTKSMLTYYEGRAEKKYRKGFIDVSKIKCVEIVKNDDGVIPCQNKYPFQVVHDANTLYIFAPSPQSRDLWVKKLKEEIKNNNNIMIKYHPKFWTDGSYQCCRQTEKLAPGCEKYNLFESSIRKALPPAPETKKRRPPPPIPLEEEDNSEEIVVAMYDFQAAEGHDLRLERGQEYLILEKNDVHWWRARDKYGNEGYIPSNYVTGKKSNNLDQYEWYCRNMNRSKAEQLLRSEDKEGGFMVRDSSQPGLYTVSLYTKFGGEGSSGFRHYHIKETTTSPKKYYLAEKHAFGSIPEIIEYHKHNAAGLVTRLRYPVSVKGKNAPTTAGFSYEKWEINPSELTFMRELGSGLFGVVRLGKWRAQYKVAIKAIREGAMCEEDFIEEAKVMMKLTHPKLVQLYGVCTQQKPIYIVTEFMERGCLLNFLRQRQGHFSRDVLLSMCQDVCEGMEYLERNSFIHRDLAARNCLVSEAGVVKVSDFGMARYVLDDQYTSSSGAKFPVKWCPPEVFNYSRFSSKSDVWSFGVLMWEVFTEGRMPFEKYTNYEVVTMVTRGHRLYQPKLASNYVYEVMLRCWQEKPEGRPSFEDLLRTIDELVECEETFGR
# [2] = target: T1, Tyrosine-protein kinase Tec (Homo sapiens); conditions: at 10 µM
# [3] = target: Angiopoietin-1 receptor (Homo sapiens) (UniProt Q02763); conditions: at 1 µM
# [4] = target: Angiopoietin-1 receptor (Homo sapiens) (UniProt Q02763); conditions: at 10 µM
# [5] = target: High affinity nerve growth factor receptor (Homo sapiens) (UniProt P04629); conditions: at 1 µM
# [6] = target: High affinity nerve growth factor receptor (Homo sapiens) (UniProt P04629); conditions: at 10 µM
# [7] = target: BDNF/NT-3 growth factors receptor (Homo sapiens) (UniProt Q16620); conditions: at 1 µM
# [8] = target: BDNF/NT-3 growth factors receptor (Homo sapiens) (UniProt Q16620); conditions: at 10 µM
# [9] = target: T2, Tyrosine-protein kinase TXK (Homo sapiens) (UniProt P42681); conditions: at 1 µM
# T2 sequence (whole entry): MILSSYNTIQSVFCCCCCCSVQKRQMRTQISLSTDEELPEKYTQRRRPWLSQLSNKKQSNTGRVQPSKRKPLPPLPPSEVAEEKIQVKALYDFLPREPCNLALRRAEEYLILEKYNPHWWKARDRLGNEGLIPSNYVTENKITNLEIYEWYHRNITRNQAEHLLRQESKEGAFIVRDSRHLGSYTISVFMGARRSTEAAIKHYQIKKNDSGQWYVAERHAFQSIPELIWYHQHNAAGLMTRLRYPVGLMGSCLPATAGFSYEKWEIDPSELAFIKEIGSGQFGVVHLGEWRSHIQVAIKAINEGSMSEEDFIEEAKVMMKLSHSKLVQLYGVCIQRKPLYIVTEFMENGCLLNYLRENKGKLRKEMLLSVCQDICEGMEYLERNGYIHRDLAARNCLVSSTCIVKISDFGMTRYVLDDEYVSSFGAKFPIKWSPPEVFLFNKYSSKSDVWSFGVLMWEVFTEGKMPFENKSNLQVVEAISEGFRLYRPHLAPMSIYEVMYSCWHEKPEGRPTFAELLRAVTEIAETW
# [10] = target: T2, Tyrosine-protein kinase TXK (Homo sapiens); conditions: at 10 µM
# High affinity nerve growth factor receptor (Homo sapiens), sequence (P04629 33-796 limits assumed): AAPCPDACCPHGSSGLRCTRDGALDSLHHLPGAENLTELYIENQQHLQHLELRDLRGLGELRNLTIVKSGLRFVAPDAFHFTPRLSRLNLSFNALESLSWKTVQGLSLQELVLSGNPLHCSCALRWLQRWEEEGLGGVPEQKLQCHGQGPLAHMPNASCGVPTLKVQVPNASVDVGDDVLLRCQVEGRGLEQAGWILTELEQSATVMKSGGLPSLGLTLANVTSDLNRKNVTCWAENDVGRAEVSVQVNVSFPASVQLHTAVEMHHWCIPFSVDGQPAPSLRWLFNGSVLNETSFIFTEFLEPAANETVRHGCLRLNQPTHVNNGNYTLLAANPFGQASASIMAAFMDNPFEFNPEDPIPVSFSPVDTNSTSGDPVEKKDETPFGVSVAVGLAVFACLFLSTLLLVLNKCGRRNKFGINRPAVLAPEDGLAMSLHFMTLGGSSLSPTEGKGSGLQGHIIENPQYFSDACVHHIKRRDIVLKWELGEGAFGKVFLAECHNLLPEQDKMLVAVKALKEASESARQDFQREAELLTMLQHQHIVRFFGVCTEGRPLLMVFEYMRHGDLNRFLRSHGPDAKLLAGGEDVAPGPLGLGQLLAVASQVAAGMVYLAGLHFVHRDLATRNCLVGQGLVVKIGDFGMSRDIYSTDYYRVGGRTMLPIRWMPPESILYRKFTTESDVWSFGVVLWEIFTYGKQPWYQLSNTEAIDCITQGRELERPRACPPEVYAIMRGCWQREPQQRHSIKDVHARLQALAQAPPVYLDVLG
# Angiopoietin-1 receptor (Homo sapiens), sequence (Q02763 whole entry): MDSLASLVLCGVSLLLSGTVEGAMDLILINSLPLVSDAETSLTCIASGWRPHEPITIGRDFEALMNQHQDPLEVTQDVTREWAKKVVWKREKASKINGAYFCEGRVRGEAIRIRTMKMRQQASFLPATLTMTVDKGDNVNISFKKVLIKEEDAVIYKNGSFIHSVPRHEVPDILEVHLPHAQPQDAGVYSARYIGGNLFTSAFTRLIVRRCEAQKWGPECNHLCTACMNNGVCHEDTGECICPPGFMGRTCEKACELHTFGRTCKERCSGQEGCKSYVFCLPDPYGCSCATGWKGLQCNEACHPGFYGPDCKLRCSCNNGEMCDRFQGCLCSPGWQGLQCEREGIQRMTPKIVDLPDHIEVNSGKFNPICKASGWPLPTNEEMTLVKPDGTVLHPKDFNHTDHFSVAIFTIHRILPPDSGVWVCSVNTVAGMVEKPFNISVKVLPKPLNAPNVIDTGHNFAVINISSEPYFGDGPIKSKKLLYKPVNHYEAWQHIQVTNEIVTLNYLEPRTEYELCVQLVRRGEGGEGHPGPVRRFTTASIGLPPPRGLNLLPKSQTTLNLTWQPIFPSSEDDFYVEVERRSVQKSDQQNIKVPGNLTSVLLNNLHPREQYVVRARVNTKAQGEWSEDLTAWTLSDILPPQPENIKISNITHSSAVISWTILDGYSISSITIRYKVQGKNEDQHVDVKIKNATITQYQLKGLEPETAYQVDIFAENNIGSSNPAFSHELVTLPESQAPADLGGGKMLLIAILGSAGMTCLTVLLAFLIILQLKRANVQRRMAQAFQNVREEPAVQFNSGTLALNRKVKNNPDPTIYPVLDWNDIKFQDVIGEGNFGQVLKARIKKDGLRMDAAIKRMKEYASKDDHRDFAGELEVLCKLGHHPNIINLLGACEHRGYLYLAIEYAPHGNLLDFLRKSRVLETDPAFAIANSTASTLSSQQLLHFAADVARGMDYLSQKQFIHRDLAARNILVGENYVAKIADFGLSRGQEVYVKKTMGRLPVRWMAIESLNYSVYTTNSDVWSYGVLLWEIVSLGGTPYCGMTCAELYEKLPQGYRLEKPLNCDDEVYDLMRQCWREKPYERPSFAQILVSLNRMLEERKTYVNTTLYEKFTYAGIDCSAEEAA
# BDNF/NT-3 growth factors receptor (Homo sapiens), sequence (Q16620 32-822 limits assumed): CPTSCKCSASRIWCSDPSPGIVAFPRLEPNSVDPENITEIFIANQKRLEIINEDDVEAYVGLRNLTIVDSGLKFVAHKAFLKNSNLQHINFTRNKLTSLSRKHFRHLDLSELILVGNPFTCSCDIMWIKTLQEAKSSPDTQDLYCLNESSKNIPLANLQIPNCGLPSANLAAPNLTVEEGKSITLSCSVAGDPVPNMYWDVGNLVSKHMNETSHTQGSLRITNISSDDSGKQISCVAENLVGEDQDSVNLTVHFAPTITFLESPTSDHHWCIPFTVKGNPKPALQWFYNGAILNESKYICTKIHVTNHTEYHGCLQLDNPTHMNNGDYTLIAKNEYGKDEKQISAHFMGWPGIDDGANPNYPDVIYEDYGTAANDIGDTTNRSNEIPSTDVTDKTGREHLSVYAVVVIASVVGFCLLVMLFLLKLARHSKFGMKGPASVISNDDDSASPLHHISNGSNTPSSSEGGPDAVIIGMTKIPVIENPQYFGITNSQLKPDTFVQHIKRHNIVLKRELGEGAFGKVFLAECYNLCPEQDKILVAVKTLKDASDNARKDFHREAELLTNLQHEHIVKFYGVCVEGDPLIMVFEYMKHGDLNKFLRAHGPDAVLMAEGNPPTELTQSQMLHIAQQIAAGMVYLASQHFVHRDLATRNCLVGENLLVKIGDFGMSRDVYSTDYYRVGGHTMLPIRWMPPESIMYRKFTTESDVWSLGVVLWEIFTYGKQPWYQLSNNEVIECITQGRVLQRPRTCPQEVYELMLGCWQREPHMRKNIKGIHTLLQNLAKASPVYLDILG
compound,measurement,setting,value
O=[N+]([O-])/C=C/c1ccc2c(c1)OCO2,residual activity,[1],89%
same,residual activity,[2],90%
same,residual activity,[3],80%
same,residual activity,[4],60%
same,residual activity,[5],94%
same,residual activity,[6],116%
same,residual activity,[7],120%
same,residual activity,[8],119%
same,residual activity,[9],76%
same,residual activity,[10],77%
O=c1[nH]c2ccccc2n1C1CCN(Cc2ccc(-c3nc4cc5[nH]cnc5cc4nc3-c3ccccc3)cc2)CC1,residual activity,[1],95%
same,residual activity,[2],38%
same,residual activity,[3],86%
same,residual activity,[4],37%
same,residual activity,[5],86%
same,residual activity,[6],56%
same,residual activity,[7],75%
same,residual activity,[8],70%
same,residual activity,[9],102%
same,residual activity,[10],94%
COc1cc(OC)c(/C=C2\C(=O)Nc3ccccc32)c(OC)c1,residual activity,[1],98%
same,residual activity,[2],77%
same,residual activity,[3],93%
same,residual activity,[4],59%
same,residual activity,[5],89%
same,residual activity,[6],59%
same,residual activity,[9],107%
same,residual activity,[10],100%
COc1ccc2c(c1)/C(=C/c1cnc[nH]1)C(=O)N2,residual activity,[2],70%
same,residual activity,[4],71%
same,residual activity,[5],3%
same,residual activity,[6],0%
same,residual activity,[9],77%
same,residual activity,[10],46%
c1cc(-c2cnn3cc(-c4ccc(OCCN5CCCCC5)cc4)cnc23)ccn1,residual activity,[2],75%
same,residual activity,[4],44%
same,residual activity,[5],28%
same,residual activity,[6],2%
same,residual activity,[7],61%
same,residual activity,[8],7%
same,residual activity,[9],44%
same,residual activity,[10],7%
CC(C)[C@H](CO)Nc1nc(Nc2cccc(Cl)c2)c2ncn(C(C)C)c2n1,residual activity,[1],63%
same,residual activity,[2],8%
same,residual activity,[3],99%
same,residual activity,[4],59%
same,residual activity,[5],3%
same,residual activity,[6],1%
same,residual activity,[7],8%
same,residual activity,[8],0%
same,residual activity,[9],66%
same,residual activity,[10],16%
COc1cc2ncnc(Nc3ccc(OCc4ccccc4)cc3)c2cc1OC,residual activity,[1],107%
same,residual activity,[2],67%
same,residual activity,[3],106%
same,residual activity,[4],78%
same,residual activity,[5],69%
same,residual activity,[6],72%
same,residual activity,[7],93%
same,residual activity,[8],122%
same,residual activity,[9],97%
same,residual activity,[10],57%
COC(=O)[C@@]1(O)C[C@H]2O[C@]1(C)n1c3ccccc3c3c4c(c5c6ccccc6n2c5c31)C(=O)NC4,residual activity,[1],3%
same,residual activity,[2],2%
same,residual activity,[3],20%
same,residual activity,[4],3%
same,residual activity,[7],0%
same,residual activity,[8],0%
same,residual activity,[9],35%
same,residual activity,[10],5%

# Reference: ChEMBL document CHEMBL2218924, “A broad activity screen in support of a chemogenomic map for kinase signalling research and drug discovery” (Biochem J, 2013)
